# Measured values from PubChem BioAssay (Tox21).
# Results filed as inconclusive are left out. The source made the active and inactive calls. Calls come from the whole dose curve; as a rule, active = well fitted curve in the direction sought with a large enough effect in the repeat runs; inconclusive = weak or mixed curves; inactive = no such curve, though single readings can be large; an effect the other way counts as inactive or inconclusive.
# Biological target: Androgen receptor (Homo sapiens) (UniProt P10275)
# Sequence (P10275 whole entry, looked up): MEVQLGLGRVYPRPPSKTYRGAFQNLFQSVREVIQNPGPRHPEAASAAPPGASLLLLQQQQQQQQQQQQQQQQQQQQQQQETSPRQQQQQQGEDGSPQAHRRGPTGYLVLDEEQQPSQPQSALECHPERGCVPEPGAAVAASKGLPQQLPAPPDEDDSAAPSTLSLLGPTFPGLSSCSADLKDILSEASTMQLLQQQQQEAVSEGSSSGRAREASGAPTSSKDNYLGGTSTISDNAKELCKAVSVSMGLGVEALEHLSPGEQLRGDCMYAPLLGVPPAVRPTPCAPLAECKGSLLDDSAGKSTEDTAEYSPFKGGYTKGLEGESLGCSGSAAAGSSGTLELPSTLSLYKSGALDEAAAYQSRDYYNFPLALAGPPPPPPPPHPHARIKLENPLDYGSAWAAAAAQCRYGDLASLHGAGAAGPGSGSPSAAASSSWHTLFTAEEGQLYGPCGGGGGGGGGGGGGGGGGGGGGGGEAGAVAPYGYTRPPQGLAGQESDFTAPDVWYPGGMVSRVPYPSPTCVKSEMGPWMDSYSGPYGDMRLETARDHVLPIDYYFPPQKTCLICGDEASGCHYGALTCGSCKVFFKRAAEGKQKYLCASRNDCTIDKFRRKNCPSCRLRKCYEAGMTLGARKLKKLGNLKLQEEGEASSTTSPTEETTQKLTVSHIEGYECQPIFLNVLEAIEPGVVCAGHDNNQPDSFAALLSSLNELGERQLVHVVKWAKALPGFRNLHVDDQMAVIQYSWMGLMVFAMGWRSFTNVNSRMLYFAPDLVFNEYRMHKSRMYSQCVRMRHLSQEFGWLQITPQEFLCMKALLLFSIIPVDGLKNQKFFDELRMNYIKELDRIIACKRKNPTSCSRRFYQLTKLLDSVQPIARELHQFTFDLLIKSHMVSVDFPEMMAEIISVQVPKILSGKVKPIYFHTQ
# Assay: qHTS assay to identify small molecule antagonists of the androgen receptor (AR) signaling pathway using the MDA cell line (AID 743042; note: nearly all actives have a fitted effect of over 55% in size)
# Conditions: MDA-kb2 AR-luc, MMTV luciferase, R1881 antagonist, 16 h; series mostly up to 70.3 µM; activity change, negative = inhibition: at the top concentration
# Summary of the method: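 MDA-kb2 breast carcinoma cells carrying MMTV-luciferase (AR/GR responsive) were co-treated with compounds and the agonist R1881 for 16 h at 37C. Inhibition read as ONE-Glo luminescence; CellTiter-Fluor fluorescence measured in parallel for cytotoxicity.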
# % is set by controls: 0 for no effect and ±100 for the full control effect; potency is the fitted concentration of half-maximal effect.
SMILES,"activity change, negative = inhibition",Potency
O=C(c1ccccc1)c1ccc(O)cc1,-1.81% [at 95 µM] (inactive),–
COC(=O)C1=C(C)NC(C)=C(C(=O)OC(C)(C)CN(C)CCC(c2ccccc2)c2ccccc2)C1c1cccc([N+](=O)[O-])c1 (centres undefined),–,29.8 µM (active)
O=S(=O)(Cl)c1c(Cl)cccc1Cl,14% (inactive),–
O=C(O)c1cc(Cl)cc(Cl)c1O,6.1% (inactive),–
Nc1c(Cl)cc(Cl)cc1[N+](=O)[O-],-11.3% (inactive),–
COc1cc(OC)c2ccc(=O)oc2c1,60.4% (inactive),–

# System: not listed separately
# Assay: qHTS assay to identify small molecule antagonists of the thyroid receptor (TR) signaling pathway - cell viability counter screen (AID 743064); note: nearly all actives have a fitted effect of over 50% in size
# Conditions: GH3.TRE-Luc viability, CellTiter-Fluor, 24 h; series mostly up to 70.3 µM; activity change, negative = cytotoxic: at the top concentration
# Summary of the method: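 Compounds were tested on GH3.TRE-Luc cells in the presence of T3 at 1 nM final. Following 23.5 h at 37 °C, cell viability was quantified by CellTiter-Fluor.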
SMILES,"activity change, negative = cytotoxic",Potency
COC(=O)c1sccc1S(N)(=O)=O,2.84% (inactive),–
Nc1nc2ccc(OC(F)(F)F)cc2s1,-24.3% (inactive),–
CC(C)(O)c1coc(S(=O)(=O)NC(=O)Nc2c3c(cc4c2CCC4)CCC3)c1,23% (inactive),–
CC(=O)OCCC(C)CC(C)(C)C (centres undefined),10.5% (inactive),–
Nc1ccc(N=Nc2ccc(N)cc2)cc1,–,24.3 µM (active)
CC/C=C\C/C=C\C/C=C\CCCCCCCC(=O)OCC,-6.12% [at 95 µM] (inactive),–
CO[C@@H]1[C@@H](OC)[C@H](C)[C@@](O)(CC(=O)O)O[C@H]1[C@H](C)[C@H]1O[C@@]2(CC[C@@](C)([C@H]3CC[C@@](C)([C@@H]4O[C@@H]([C@H]5O[C@](C)(O)[C@H](C)C[C@@H]5C)C[C@@H]4OC4C[C@H](OC)[C@@H](OC)[C@H](C)O4)O3)O2)C[C@H](O)[C@H]1C (some centres undefined),–,0.422 µM (active)
COc1ccc(CCN(C)CCCN2CCc3cc(OC)c(OC)cc3CC2=O)cc1OC,-9.85% (inactive),–
O=C(CCS)OCC(COC(=O)CCS)(COC(=O)CCS)COC(=O)CCS,7.64% (inactive),–
COc1cc(S(=O)(=O)Nc2ccccc2)c(OC)cc1N,-5.72% (inactive),–
O=C(O)c1cccc(C[C@@H]2COc3ccc(OCc4nc5cc(F)ccc5s4)cc3[C@@H]2O)c1,-0.263% (inactive),–
CCN(Cc1cccc(S(=O)(=O)O)c1)c1ccc(C(=C2C=CC(=[N+](CC)Cc3cccc(S(=O)(=O)O)c3)C=C2)c2ccccc2S(=O)(=O)[O-])cc1,–,34.5 µM (active)
[Cl][Nd]([Cl])[Cl],-1.21% (inactive),–
Cc1ccccc1S(N)(=O)=O,12.2% (inactive),–
COC(=O)C1=C(C)NC(C)=C(C(=O)OC(C)(C)CN(C)CCC(c2ccccc2)c2ccccc2)C1c1cccc([N+](=O)[O-])c1 (centres undefined),–,8.41 µM (active)
O=S(=O)(Cl)c1c(Cl)cccc1Cl,13.3% (inactive),–
O=C(/C=C/c1ccc([N+](=O)[O-])cc1)c1ccccc1,-25.7% (inactive),–
c1ccc(CNc2ncnc3c2ncn3C2CCCCO2)cc1 (centres undefined),8.73% (inactive),–
CC(=O)Oc1cccc(O)c1,3.39% (inactive),–
CS(=O)(=O)c1ccc([C@@H](C[C@H]2CCC(=O)C2)C(=O)Nc2cnccn2)cc1Cl,-6.48% (inactive),–
Cc1c(C2(c3cc(Br)c(O)c(Br)c3C)OS(=O)(=O)c3ccccc32)cc(Br)c(O)c1Br,–,42 µM (active)
Nc1c(Cl)cc(Cl)cc1[N+](=O)[O-],17.3% (inactive),–
CC(C)(C)C(O)/C=C/c1ccc2c(c1)OCO2 (centres undefined),6.5% (inactive),–
